Bioassay records: PubChem BioAssay, National Center for Advancing Translational Sciences (NCATS)
Vif-APOBEC3G blk: inhibitors of Vif-APOBEC3G interaction | Q9HC16 | HeLa A3G-eYFP + Vif (tagged APOBEC3G with the HIV-1 protein that degrades it), YFP fluorescence, overnight | Potency, µM (titrated, usually from 46.1 µM), for the others: at the top dose activity, negative = active, usual class: inhibitors | 410,000 tested, 0.076% active; also: potency is read from the fitted curve at half-maximal effect; % is scaled to controls: 0 for no effect and ±100 for the full control effect; nearly all actives have a fitted effect of over 60% in size
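HeLa cells stably expressing Vif and C-terminally eYFP-tagged A3G, seeded overnight at 37 deg C, then exposed to compound by pintool overnight at 37 deg C. Rise in yellow fluorescence (Ex 488/Em 500-530, Acumen) marks blocked Vif-driven A3G degradation.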
TRPML1 agonist: activates the human TRPML1 channel; activation, % (concentration not given with the values); Q9GZU1; TRPML1-expressing cells, Ca2+ dye fluorescence, FDSS; 410,000 tested, 0.12% active; in the data active = activation above about 50%; inconclusive = mostly about 30% to 49%; also: 0% is about no effect
Target sequence (Q9GZU1 whole entry, looked up): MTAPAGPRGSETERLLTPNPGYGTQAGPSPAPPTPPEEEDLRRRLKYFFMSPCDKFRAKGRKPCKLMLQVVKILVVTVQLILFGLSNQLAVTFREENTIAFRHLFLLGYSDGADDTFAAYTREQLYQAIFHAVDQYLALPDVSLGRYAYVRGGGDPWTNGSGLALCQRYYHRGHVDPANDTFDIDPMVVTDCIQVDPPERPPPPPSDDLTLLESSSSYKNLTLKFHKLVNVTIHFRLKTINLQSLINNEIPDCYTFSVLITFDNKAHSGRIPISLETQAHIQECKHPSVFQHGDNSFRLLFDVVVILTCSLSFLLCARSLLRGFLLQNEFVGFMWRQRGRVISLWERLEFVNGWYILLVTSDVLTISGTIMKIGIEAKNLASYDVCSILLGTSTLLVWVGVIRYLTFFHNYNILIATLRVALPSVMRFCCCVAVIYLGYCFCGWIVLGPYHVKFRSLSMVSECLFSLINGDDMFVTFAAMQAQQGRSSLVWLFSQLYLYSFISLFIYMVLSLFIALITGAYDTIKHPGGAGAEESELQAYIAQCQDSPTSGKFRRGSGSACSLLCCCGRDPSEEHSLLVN
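Cells: TRPML1-DL, 1X Tet inducer, ~16 h at 37 degrees C/5% CO2. Dye: ABD Ca8 no-wash + quencher, 45-90 min RT. Read: 10 s baseline, compound add, 110 s agonist phase; 54-4 EC80 (4uM final), 110 s antagonist phase.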
GRP78 ERSR act: ER stress response induction in glioma; U87-MG GRP78 promoter luciferase reporter, 16 h; Potency, µM, inactives show top-dose activation, usual class: activators; 420,000 tested, 0.02% active; also: potency is read from the fitted curve at half-maximal effect; series mostly up to about 76 µM; % of control where 0% means no effect; nearly all actives have a fitted effect of over 35% in size
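Stably transfected U87-MG human glioma cells carrying a GRP78-based luminescent sensor were seeded at 1000 cells/well, pin-dosed with compounds and incubated 16 h. Luciferase reagent was then added, and end-point luminescence was read after 10 min at room temperature.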
Vif-APOBEC3F blk: Vif-A3F binding inhibition. HeLa A3F-eYFP + Vif (tagged APOBEC3F with the HIV-1 protein that degrades it), YFP fluorescence increase. Potency, µM (titrated, usually from 46.1 µM), for inactives: at the top dose activity, negative = active. 390,000 tested, 0.2% active. AID 602313; also: potency is read from the fitted curve at half-maximal effect; % of control where 0% means no effect; nearly all actives have a fitted effect of over 65% in size
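HeLa cells stably expressing Vif plus C-terminally eYFP-tagged A3F were seeded, incubated overnight at 37 deg C, dosed with compound, incubated overnight again at 37 deg C. Yellow fluorescence (Ex 488/Em 500-530) reported blocked Vif-mediated A3F-eYFP degradation.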
TRPML1 inh: blocks the human TRPML1 channel; Q9GZU1; TRPML1-inducible cells, Ca2+ dye fluorescence, FDSS; active compounds read low; inhibition of EC80 agonist-evoked calcium signal; activity change, negative = inhibition, % (no concentration beside the values); 390,000 tested, 0.02% active; AID 624415; in the data active = activity change below about -50%; inconclusive = between about -30% and that limit;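 also: stimulus is agonist 54-4 at its EC80 concentration; % is scaled to controls: 0 for no effect and ±100 for the full control effect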
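Tet-induced TRPML1-DL cells loaded with Ca8 no-wash calcium dye were read kinetically on FDSS. Compound addition was followed by EC80 agonist 54-4 (4 uM final); inhibition was read over 110 s.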
ALOX12 inh: ALOX12 (human) lipoxygenase inhibition | purified 12hLO, xylenol orange hydroperoxide absorbance | AID 1671190 | Potency, µM (highest dose often 108 µM), for inactives: at the top dose activity change, negative = inhibition, hits mostly inhibitors | 580,000 tested, 1.1% active; also: potency is read from the fitted curve at half-maximal effect; % is scaled to controls: 0 for no effect and ±100 for the full control effect
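Hydroperoxide product was detected by ferrous iron/xylenol orange as the 573 to 405 nm absorbance ratio. Arachidonic acid at 40 uM (final) was turned over for 30 min at room temperature by 150 nM human 12hLO, pH 7.0 Hepes buffer, after 15 min compound preincubation.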
Numbers without * were called inactive; ! = not active in a repeat. Compounds with a hit are over-represented: about 1.3% of the library has one in this group of screens. Unless noted, calls follow the shape of the dose curve; as a rule, active = well fitted curve in the direction sought with a large enough effect; inconclusive = small, poorly fitted or top-dose-only effect, or another doubt; inactive = no such curve, though single readings can be large; an effect the other way counts as inactive or inconclusive.

For O=S(=O)(N1CC=C(c2c[nH]c3cc(F)ccc23)CC1)N1CCCCCC1 the results were ALOX12 inh 15.8µM*.
For COc1ccc(N=N/C(=C\O)C(=O)c2cccs2)cc1 the results were Vif-APOBEC3G blk -17.2%, TRPML1 agonist -0.1, GRP78 ERSR act 3.8%, Vif-APOBEC3F blk 3.8%, TRPML1 inh -4.8 and ALOX12 inh 35.5µM*.
Cc1cc(C(=O)CSc2nnc(CN3CCCC3)n2-c2ccccc2)c(C)n1C was read as ALOX12 inh -1.0%.
For Cc1cccc(C(=O)N=c2c(C#N)cc3c(=O)n4cccc(C)c4nc3n2Cc2ccco2)c1 the results were Vif-APOBEC3G blk -7.0%, TRPML1 agonist 6.9, GRP78 ERSR act -2.0%, Vif-APOBEC3F blk inconclusive, TRPML1 inh 9.6 and ALOX12 inh 35.5µM*!.
Screening NC(=O)c1ccsc1NC(=O)COC(=O)/C=C/c1ccc([N+](=O)[O-])cc1 returned Vif-APOBEC3G blk 0.4%, TRPML1 agonist -0.6, GRP78 ERSR act 3.6%, Vif-APOBEC3F blk -8.8%, TRPML1 inh 2.2 and ALOX12 inh 2.9%.
Screening O=C(CCc1ccsc1)N(Cc1ccncc1)C1CC1 returned ALOX12 inh 6.3%.
For S=c1nc(-c2cccc(Cl)c2)[nH][nH]1 the results were Vif-APOBEC3G blk 1.5%, TRPML1 agonist -0.7, GRP78 ERSR act -1.3%, Vif-APOBEC3F blk inconclusive, TRPML1 inh 4.4 and ALOX12 inh inconclusive.
For CN(C)S(=O)(=O)c1ccc(Cl)c2ccccc12 the results were ALOX12 inh 15.0%.
Screening COc1ccc(NC(=O)c2sc3nc(-c4cccnc4)ccc3c2N)cc1OC returned Vif-APOBEC3G blk inconclusive, TRPML1 agonist 0.0, GRP78 ERSR act -9.3%, Vif-APOBEC3F blk 5.62µM*, TRPML1 inh -12.9 and ALOX12 inh -2.2%.
Screening O=C(N/N=C/c1ccc([N+](=O)[O-])o1)c1ccc(NC(=O)C2CCCCC2)cc1 returned ALOX12 inh -4.8%.
Screening Cc1cccc2cc3c(nc12)SC(=NCC1CCCO1)N(Cc1ccco1)C3 (stereo not drawn) returned Vif-APOBEC3G blk -19.8%, TRPML1 agonist 10.2, GRP78 ERSR act -16.3%, Vif-APOBEC3F blk 0.0% and TRPML1 inh -9.8.
Screening S=C(NC(=NC=C(Cl)Cl)c1ccc(Cl)cc1)Nc1ccc(Cl)cc1 returned ALOX12 inh 20µM*.
COc1cc(CNc2ccc3c(c2)CCC3)cc(OC)c1O was read as Vif-APOBEC3G blk 1.7%, TRPML1 agonist 0.5, GRP78 ERSR act -0.6%, Vif-APOBEC3F blk -1.8%, TRPML1 inh 10.1 and ALOX12 inh 1.12µM*.
`COC(=O)C1=C(C)N(Cc2ccccc2)C(=O)N[C@H]1c1ccccc1` gave Vif-APOBEC3G blk -13.5%, TRPML1 agonist 2.7, GRP78 ERSR act -2.8%, Vif-APOBEC3F blk -0.7%, TRPML1 inh 2.4 and ALOX12 inh 3.2%.
`Fc1ccc(N/N=C/c2cccc(Br)c2)c(F)c1` gave ALOX12 inh 15.8µM*.
For CCc1cc(/C=C/c2ccnc3ccccc23)ccc1N(C)C the results were Vif-APOBEC3G blk inconclusive, TRPML1 agonist 22.1 and GRP78 ERSR act 7.9%.
Screening Cc1cccc(CNc2ncncc2-c2cccc(NS(C)(=O)=O)c2)c1 returned GRP78 ERSR act -0.6% and ALOX12 inh inconclusive.
COc1ccc(CN(C(=O)Cc2n[nH]c(=O)c3ccccc23)C2CC2)cc1 was read as ALOX12 inh -10.4%.
For Cc1[nH]n(-c2ccccc2)c(=O)c1/C=N/NC(=O)c1cccc(F)c1 the results were Vif-APOBEC3G blk -9.9%, TRPML1 agonist 1.7, GRP78 ERSR act -0.6%, Vif-APOBEC3F blk inconclusive, TRPML1 inh 12.8 and ALOX12 inh 35.5µM*.
Screening N#Cc1nc(-c2ccc(S(=O)(=O)N3CCCC3)cc2)oc1NCc1ccco1 returned ALOX12 inh -10.1%.
O=C(NC(=S)Nc1ccc(-c2ccccc2)cc1)c1ccccc1 was read as Vif-APOBEC3G blk 1.2%, TRPML1 agonist 0.8, GRP78 ERSR act 12.5%, Vif-APOBEC3F blk inconclusive, TRPML1 inh -9.2 and ALOX12 inh inconclusive.
For c1cncc(CSc2nnc(-c3cccnc3)n2Cc2ccco2)c1 the results were ALOX12 inh -7.9%.
CN(C)CCCNS(=O)(=O)c1ccc(N2CCN(Cc3ccc4c(c3)OCO4)CC2)c([N+](=O)[O-])c1 was read as Vif-APOBEC3G blk 2.4%, TRPML1 agonist -0.5, GRP78 ERSR act 3.1%, Vif-APOBEC3F blk -1.5%, TRPML1 inh 26.8 and ALOX12 inh 2.82µM*.
For CCn1c(C)c(C(C)=O)c(N2CCN(c3cccc(Cl)c3)CC2)nc1=S the results were Vif-APOBEC3G blk 3.0%, TRPML1 agonist -0.9, GRP78 ERSR act -1.6%, Vif-APOBEC3F blk 2.6%, TRPML1 inh 22.8 and ALOX12 inh inconclusive.
`COc1ccc(Nc2nc3cc(C)ccc3cc2C#N)c(OC)c1` gave Vif-APOBEC3G blk inconclusive, TRPML1 agonist 0.9, GRP78 ERSR act -5.7%, Vif-APOBEC3F blk inconclusive, TRPML1 inh 3.3 and ALOX12 inh -6.4%.
O=C(CSc1nc2cc([N+](=O)[O-])ccc2o1)Nc1ccc(Cl)cc1 was read as ALOX12 inh 22.4µM*.
CCC(CC)NCc1cccc(Oc2ccccc2)c1 was read as ALOX12 inh -51.3%.
Screening COc1cc(/C=C2\SC(=S)N(NC(=O)c3ccccc3OC)C2=O)ccc1O returned Vif-APOBEC3G blk -3.4%, TRPML1 agonist 14.0, GRP78 ERSR act 11.6%, Vif-APOBEC3F blk 22.4µM*, TRPML1 inh -12.2 and ALOX12 inh 0.0%.
`CCCCOc1cccc(C2C(C(=O)c3ccc(C)o3)=C(O)C(=O)N2c2nnc(C)s2)c1` (stereo not drawn) gave Vif-APOBEC3G blk -8.8%, TRPML1 agonist inconclusive, GRP78 ERSR act -3.3%, Vif-APOBEC3F blk -77.3%, TRPML1 inh -6.2 and ALOX12 inh inconclusive.
Screening COc1ccc(Cl)cc1-c1n[nH]c(=S)n1C1CCCCC1 returned Vif-APOBEC3G blk 0.8%, TRPML1 agonist 1.4, GRP78 ERSR act -0.9%, Vif-APOBEC3F blk -2.5%, TRPML1 inh -2.7 and ALOX12 inh 39.8µM*.
`Cc1cc(Br)ccc1NC(=O)C1C2CCC(O2)C1C(=O)O` (stereo not drawn) gave Vif-APOBEC3G blk 2.0%, TRPML1 agonist -0.3, GRP78 ERSR act -1.2%, Vif-APOBEC3F blk 0.9%, TRPML1 inh -6.4 and ALOX12 inh 5.01µM*.
`Cc1cccc(NC(=O)c2sc3nc(-c4cc5ccc(O)cc5oc4=O)[nH]c(=O)c3c2C)c1` gave Vif-APOBEC3G blk 3.3%, TRPML1 agonist 112.4*, GRP78 ERSR act -2.9%, Vif-APOBEC3F blk inconclusive, TRPML1 inh inconclusive and ALOX12 inh inconclusive.
